Measured values: PubChem BioAssay (NCI)
This is part of a sample that, as a whole, favours compounds with a hit. Of some 83,000 tested, about 20% had one in any assay.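 The endpoint reported here, percent growth, reads 100 for growth as untreated, 0 for no net growth and -100 for all cells dead.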 A number with no mark means an inactive call. Active and inactive are the calls of the source. How the source made its calls: active means growth percent below 10; inactive means the rest.

Legend:
Assay in all cases: NCI-60 one-dose screen, 48 h (100 = growth as untreated, 0 = no growth, -100 = all killed)
[1] = system: SR leukemia; settings: 10 µM unless noted
[2] = system: OVCAR-8 ovarian; settings: 10 µM unless noted
[3] = system: OVCAR-5 ovarian; settings: 10 µM unless noted
[4] = system: OVCAR-4 ovarian; settings: 10 µM
[5] = system: SK-OV-3 ovarian; settings: 10 µM unless noted
[6] = system: IGROV1 ovarian; settings: 10 µM unless noted
[7] = system: OVCAR-3 ovarian; settings: 10 µM unless noted
[8] = system: NCI/ADR-RES ovarian; settings: 10 µM unless noted
[9] = system: HS 578T breast; settings: 10 µM unless noted

Compound: CCCCCCCCCN(CCCCCCCCC)C(C)C(=O)c1ccc2cc(Br)c3ccccc3c2c1 (centres undefined)
- growth [1]: 7.35% (active)
- growth [2]: 94%
- growth [3]: 80.4%
- growth [4]: 85.7%
- growth [5]: 90.8%
- growth [6]: 75.7%
- growth [7]: 89.1%
- growth [8]: 84.9%

Compound: COc1cc2c(c(OC)c1)C1c3cc(OC)ccc3NC(=O)N1CC2 (centres undefined)
- growth [1]: 24%
- growth [2]: 95.1%
- growth [3]: 93.7%
- growth [4]: 96.2%
- growth [5]: 93.1%
- growth [6]: 80.2%
- growth [7]: 81.9%
- growth [9]: 90.2%
- growth [8]: 51.5%

Compound: CC(C)c1ccc(C(=O)Nc2sc3c(c2C#N)CCC(=O)C3)cc1
- growth [1]: -11.7% (active)
- growth [2]: 13.7%
- growth [3]: 11.1%
- growth [4]: -78% (active)
- growth [6]: 18.4%
- growth [7]: -33.4% (active)
- growth [9]: 25.4%
- growth [8]: 3.12% (active)

Compound: COc1cc2c(cc1OCCCN1CCN(CCCOc3cc4c(cc3OC)C(=O)N3C[C@H](F)C[C@H]3C=N4)CC1)N=C[C@@H]1C[C@@H](F)CN1C2=O
- growth [1]: -23.4% (active)
- growth [2]: 24.4%
- growth [3]: 9.91% (active)
- growth [4]: 1.26% (active)
- growth [5]: 36.1%
- growth [6]: 12.4%
- growth [7]: 5.75% (active)
- growth [8]: 63.6%

Compound: Cc1ccc(S(=O)(=O)Nc2ccccc2)cc1N
- growth [1]: 92.2%
- growth [2]: 95.4%
- growth [3]: 91.3%
- growth [4]: 111%
- growth [5]: 104%
- growth [7]: 95.6%
- growth [8]: 91%

Compound: CCNC(=O)N1CCc2c(Cl)c3c(c(OC)c2[C@@H]1[C@H]1OCc2c1ccc(OC)c2OC)OCCO3
- growth [1]: 18.3%
- growth [2]: 30.7%
- growth [3]: 38.1%
- growth [4]: 57.6%
- growth [6]: 29.1%
- growth [7]: -5.71% (active)
- growth [9]: 14.5%
- growth [8]: 1.11% (active)

Compound: COc1cc(Cl)cc(-c2nn(C(=O)NS(=O)(=O)c3ccccc3)cc2-c2ccncc2)c1
- growth [1]: 87.6%
- growth [2]: 33.1%
- growth [3]: 96.5%
- growth [5]: 83.2%
- growth [6]: 92.1%
- growth [7]: 104%
- growth [9]: 79.2%
- growth [8]: 97.5%

Compound: Cc1ccccc1-n1nnc(C(=O)Nc2nc3ccc(F)cc3s2)c1C
- growth [1]: 55.9%
- growth [2]: 73.2%
- growth [3]: 82.2%
- growth [4]: 10.6%
- growth [6]: 75.7%
- growth [7]: 57.9%
- growth [8]: 60.7%

Compound: C=C(C)[C@@H]1CC[C@]2(C)[C@H](CC=C3[C@@H]4[C@@H](C)[C@H](C)CC[C@]4(C(N)=O)CC[C@]32C)[C@@]1(C)CCC#N
- growth [1]: 30.2% [100 µM]
- growth [2]: 3.49% [100 µM] (active)
- growth [3]: 1.03% [100 µM] (active)
- growth [5]: 5.31% [100 µM] (active)
- growth [6]: 7.81% [100 µM] (active)
- growth [7]: -53.6% [100 µM] (active)
- growth [9]: 5.08% [100 µM] (active)
- growth [8]: -32% [100 µM] (active)

Compound: CC(C)C1=NOC(=O)C1=Cc1cn(-c2ccccc2)nc1-c1ccccc1
- growth [1]: -26.9% (active)
- growth [2]: 59.8%
- growth [3]: 102%
- growth [4]: 95.4%
- growth [5]: 112%
- growth [6]: 67.5%
- growth [7]: 88.4%
- growth [9]: 64%
- growth [8]: 94.6%

Compound: CCOC(=O)c1ccc2nc(-c3c(C)nn(-c4ccccc4)c3N3CCOCC3)[nH]c2c1
- growth [1]: 74%
- growth [2]: 93.4%
- growth [3]: 103%
- growth [4]: 87.1%
- growth [5]: 95.3%
- growth [6]: 81.4%
- growth [7]: 93.5%
- growth [8]: 95.9%

Compound: CN(C)CCOc1ccc(/C(=C(/CCCl)c2ccccc2)c2ccccc2)cc1
- growth [1]: -17% (active)
- growth [2]: 26.7%
- growth [3]: 47%
- growth [4]: 32.9%
- growth [5]: 33.6%
- growth [6]: 30.5%
- growth [7]: 12.9%
- growth [8]: 14.1%

Compound: O=C(N[C@@H]1CCCc2ccccc21)[C@H](CCC(=O)N1CCN(C2CCCCC2)CC1)N1C(=O)[C@@H](N2C(=O)OC[C@@H]2c2ccccc2)[C@H]1/C=C/c1ccccc1
- growth [1]: -25.1% (active)
- growth [2]: 54.4%
- growth [3]: 93.5%
- growth [4]: 36.8%
- growth [5]: 70.6%
- growth [6]: 49.3%
- growth [7]: 32.5%
- growth [8]: 33.3%

Compound: O=C(O)c1cn(C2CC2)c2cc(N3CCN(Cc4c(O)ccc5ccccc45)CC3)c(F)cc2c1=O
- growth [1]: 1.76% (active)
- growth [2]: 16.8%
- growth [3]: 40.8%
- growth [4]: 18.2%
- growth [5]: 48.4%
- growth [6]: 32.1%
- growth [7]: -44.1% (active)
- growth [9]: -6.63% (active)
- growth [8]: 45.4%

Compound: C[C@H]1[C@H](C)CC[C@]2(COC(=O)CCC(=O)O)CC[C@]3(C)C(=CC[C@@H]4[C@@]5(C)CCCNC(C)(C)[C@@H]5CC[C@]43C)[C@H]12
- growth [1]: 80.4% [100 µM]
- growth [2]: 69.8% [100 µM]
- growth [3]: 88.5% [100 µM]
- growth [5]: 65.2% [100 µM]
- growth [6]: 54.9% [100 µM]
- growth [7]: 75.4% [100 µM]
- growth [9]: 41.8% [100 µM]
- growth [8]: 71.8% [100 µM]

Compound: CCN(CC)c1ccc2cc(C(Nc3ccc(Br)c(C(F)(F)F)c3)c3nnnn3C(C)(C)C)c(=O)oc2c1 (centres undefined)
- growth [1]: 98.8%
- growth [3]: 92%
- growth [5]: 84.7%
- growth [6]: 106%
- growth [7]: 104%
- growth [9]: 79.6%
- growth [8]: 93.8%

Compound: O=C(NNc1ccc(-c2ccccc2)nn1)c1ccc(F)cc1
- growth [1]: 92%
- growth [2]: 98.6%
- growth [3]: 94.2%
- growth [4]: 94.8%
- growth [6]: 97%
- growth [7]: 103%
- growth [9]: 101%
- growth [8]: 93.3%

Compound: CC1(C)[C@@H](NOCCCN)CC[C@]2(C)[C@H]3C(=O)C=C4[C@@H]5C[C@](C)(C(=O)O)CC[C@]5(C)CC[C@@]4(C)[C@]3(C)CC[C@@H]12
- growth [1]: 17.9% [100 µM]
- growth [2]: -25.9% [100 µM] (active)
- growth [3]: -100% [100 µM] (active)
- growth [5]: -23.7% [100 µM] (active)
- growth [6]: -88.5% [100 µM] (active)
- growth [7]: -50.1% [100 µM] (active)
- growth [9]: -22.8% [100 µM] (active)
- growth [8]: -34.2% [100 µM] (active)

Compound: CC(C)(C)c1cc(C(=O)Nc2cc3ccccc3cc2C(=O)NCCN)cc(C(C)(C)C)c1
- growth [1]: -58.9% (active)
- growth [2]: -37.1% (active)
- growth [3]: -58.4% (active)
- growth [4]: -81.6% (active)
- growth [6]: -55% (active)
- growth [7]: -96% (active)
- growth [9]: -36.6% (active)
- growth [8]: -62.3% (active)

Compound: CCOC(=O)C(C(C)=O)c1nc2sc3cc(Cl)c(Cl)cc3n2c(=O)c1C#N (centres undefined)
- growth [1]: 105%
- growth [2]: 92.8%
- growth [3]: 122%
- growth [4]: 94.5%
- growth [5]: 83.2%
- growth [7]: 112%
- growth [9]: 114%
- growth [8]: 106%

Compound: CC(C)=CCC[C@](C)(O)[C@H]1CC[C@]2(C)[C@@H]1CC[C@@H]1[C@@]3(C)CC/C(=N/O)C(C)(C)[C@@H]3CC[C@]12C
- growth [1]: 12.5% [100 µM]
- growth [2]: -69.7% [100 µM] (active)
- growth [3]: 2.17% [100 µM] (active)
- growth [5]: 12.4% [100 µM]
- growth [6]: -66.5% [100 µM] (active)
- growth [7]: -42.3% [100 µM] (active)
- growth [8]: -10.9% [100 µM] (active)

Compound: O=c1[nH]cnc2c1ccn2C1OC(CO)C(O)C1O (centres undefined)
- growth [1]: 58.1%
- growth [2]: 31.4%
- growth [3]: 76.6%
- growth [4]: 24.5%
- growth [5]: 39.3%
- growth [6]: 48.7%
- growth [7]: 64.7%
- growth [8]: 31.1%

Compound: Cc1ccc2c(c1)C(C)Cc1c(Cl)ncnc1N2C (centres undefined)
- growth [1]: 22.6%
- growth [2]: 11.9%
- growth [3]: 40.4%
- growth [4]: 19.5%
- growth [5]: 15.7%
- growth [6]: 61%
- growth [7]: 6.8% (active)
- growth [9]: 32.7%
- growth [8]: 10.7%
